Only some compounds are listed: those with a hit (about 1.6% of all), similar ones and a draw of the others.
KCNQ2 pot = KCNQ2 (rat) channel potentiation | O88943 | CHO-K1 KCNQ2, FluxOR thallium flux fluorescence; hits give high values | B-score at 10 µM | 0.54% of 310,000 active;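 active means fluorescence ratio B-score at least 3 SD of library B-scores, with initial fluorescence B-score within 3 of them, cut at about 5.3 in these data; same plate scores as AID 2156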;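 further: B-score of peak minus minimum over baseline fluorescence ratio after K+ and Tl+ stimulus; positive B-score means potentiation of KCNQ2 with more thallium influx and brighter signal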
Target sequence (O88943 whole entry, looked up): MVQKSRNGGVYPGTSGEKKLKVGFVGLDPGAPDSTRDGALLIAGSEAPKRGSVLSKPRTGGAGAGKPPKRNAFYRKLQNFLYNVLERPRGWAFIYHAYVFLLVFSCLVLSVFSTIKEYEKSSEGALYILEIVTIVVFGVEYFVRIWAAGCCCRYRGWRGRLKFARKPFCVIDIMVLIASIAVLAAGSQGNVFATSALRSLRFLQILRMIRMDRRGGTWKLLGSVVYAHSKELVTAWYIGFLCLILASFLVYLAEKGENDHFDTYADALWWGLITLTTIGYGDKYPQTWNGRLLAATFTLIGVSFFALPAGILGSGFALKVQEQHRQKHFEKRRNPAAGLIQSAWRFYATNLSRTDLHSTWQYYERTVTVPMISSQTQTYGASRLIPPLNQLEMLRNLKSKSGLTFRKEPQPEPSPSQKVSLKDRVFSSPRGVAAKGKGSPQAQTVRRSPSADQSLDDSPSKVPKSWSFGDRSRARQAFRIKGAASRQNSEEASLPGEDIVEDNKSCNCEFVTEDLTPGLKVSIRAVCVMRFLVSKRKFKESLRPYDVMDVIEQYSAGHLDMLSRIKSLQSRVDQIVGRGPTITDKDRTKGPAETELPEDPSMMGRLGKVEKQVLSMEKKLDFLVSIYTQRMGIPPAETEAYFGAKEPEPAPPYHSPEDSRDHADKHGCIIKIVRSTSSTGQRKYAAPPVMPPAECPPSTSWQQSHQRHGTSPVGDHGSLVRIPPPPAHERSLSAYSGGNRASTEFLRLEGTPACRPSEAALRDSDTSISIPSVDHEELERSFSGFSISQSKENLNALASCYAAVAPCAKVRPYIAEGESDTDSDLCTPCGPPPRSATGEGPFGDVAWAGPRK
KCNQ2 inh = KCNQ2 (rat) channel inhibition. 1.1% of 310,000 active. AID 2156. CHO-K1 KCNQ2, FluxOR thallium flux, 20 min; hits give low values. B-score at 10 µM;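 active means fluorescence ratio B-score at most minus 3 library SDs, with starting brightness B-score within 2 library SDs, cut at about -5.5 in these data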
KCNQ2 inh conf = rat KCNQ2 channel inhibition, confirmatory screen. activity change, negative = inhibition, % at 10 µM. AID 493025. shares compounds with KCNQ2 inh. KCNQ2-expressing cells, thallium flux; hits give low values. 57% of 1,000 active;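 further: 0% = vehicle wells and values are ratio percent relative to vehicle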
KCNQ1 spec = KCNQ2 inhibitor that also affects human KCNQ1 channel; KCNQ1-expressing cells, FluxOR thallium flux fluorescence; hits give low values; 15% of 1,000 active; shares compounds with KCNQ2 inh; activity change, negative = inhibition, % at 10 µM;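 active means activity change at least 3 SD of negative controls below their mean in both duplicate wells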;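 further: CHO cells stably transfected with KCNQ1 and depolarized by potassium stimulus; peak minus minimum fluorescence over baseline after thallium addition; 0% = vehicle negative control and -100% = blank without thallium stimulus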
CHO parental ctr = activity in parental CHO cells lacking KCNQ2. shares compounds with KCNQ2 inh. thallium flux counter-screen; hits give low values. activity change, % at 10 µM. 14% of 1,000 active. AID 493029;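 further: 0% = vehicle negative controls with stimulus buffer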
KCNQ2 inh confirm = rat KCNQ2 inhibition confirmed by electrophysiology; shares compounds with KCNQ2 inh; KCNQ2-expressing cells, automated patch clamp current; calls only at 10 µM; 49% of 550 active; AID 588531
* marks the source's active call; other numbers are inactive results; i = inactive; . = not tested or not shown; + = active, no number. Unless noted, how the calls were made is not given here.

SMILES	KCNQ2 pot	KCNQ2 inh	KCNQ2 inh conf	KCNQ1 spec	CHO parental ctr	others
Cc1ccc(N2C(=O)N(CC(=O)NC(N)=O)C(=O)C2C)cc1 (stereo not given)	1.7	i	.	.	.
CCOC(=O)c1sc(NC(=O)c2cc(-c3ccccc3C)nc3ccccc23)c(C#N)c1C	-9	-9*	-40%*	-36%*	-26%*	KCNQ2 inh confirm=i
CCOC(=O)CSc1nnc(CNc2ccccc2Cl)n1-c1ccccc1	-6.7	-6.7*	-25%*	i	i	KCNQ2 inh confirm=+
N#Cc1ccc(CSc2nnc(COc3ccccc3)n2-c2ccccc2)cc1	-5.6	-5.6*	.	.	.
COC(=O)/C(=C\Nc1ccc(Cl)c2ccccc12)c1ncc(C(F)(F)F)cc1Cl	-8.4	-8.4*	-18%*	i	i	KCNQ2 inh confirm=i
O=C1CC(N2CCN(Cc3ccccc3)CC2)C(=O)N1CCc1ccccc1 (stereo not given)	0.92	i	.	.	.
Cc1ccccc1CN1CCN(Cc2ccccc2C(F)(F)F)CC1	.	i	.	.	.
COc1cccc(NC(=O)c2cccs2)c1	1.9	i	.	.	.
CCCN(CCC)C(=O)c1cc(-c2ccc3c(c2)OCO3)nc2ccccc12	-8.5	-8.5*	-26%*	i	i	KCNQ2 inh confirm=+
CCOc1ncccc1C(=O)N1CCCSC1=Nc1ccc(C(C)=O)cc1	.	i	.	.	.
O=C(CCCCCNC(=O)N1CCn2c1nc1ccccc12)NCCc1ccccc1	.	i	.	.	.
CCN1CCN(S(=O)(=O)c2ccc(Cl)c(C(=O)N(C)Cc3cccc(Cl)c3Cl)c2)CC1	-6.9	-6.9*	i	i	i
O=S(=O)(c1ccc(Br)s1)N1CCC(Cc2ccccc2)CC1	-9.3	-9.3*	i	i	i
COc1cccc(C2CC(=O)C3=C(C2)Nc2ccccc2N(C(=O)CCC(=O)O)C3c2ccc(F)cc2)c1 (stereo not given)	.	i	.	.	.
CCNC(=O)C(=O)NCC1CCCN1S(=O)(=O)c1cccs1 (stereo not given)	.	i	.	.	.
Cc1ccc2c(c1)C(c1ccncc1)=NNC(c1ccccc1)=N2	.	i	.	.	.
N#Cc1c(N2CCN(C(=O)c3ccccc3)CC2)nc(-c2ccccc2)c2c1CCCC2	.	i	.	.	.
Cc1cccc(C)c1OCc1cc(C(=O)N2CCC(c3ccccc3)CC2)no1	-9.2	-9.2*	-24%*	i	i	KCNQ2 inh confirm=+
CC(C)(C)NCCOCCOc1ccccc1-c1ccccc1	1.7	i	.	.	.
Cc1nc(NC(=O)c2ccccc2)sc1-c1csc(Nc2cccc(F)c2)n1	0.54	i	.	.	.
O=C(CSc1nc2nc(-c3cccs3)cc(C(F)(F)F)c2c(=O)[nH]1)Nc1ccc(F)c(F)c1	1.3	i	.	.	.
CC1CCCC(NC(=O)CCS(=O)(=O)c2cc3c(cc2Cl)NC(=O)CO3)C1C (stereo not given)	.	i	.	.	.
CCCc1cc(-c2n[nH]c(=S)n2CC)cs1	0.01	i	.	.	.
COc1ccc(OCC(=O)N/N=C2\CCCc3ccccc32)cc1	.	i	.	.	.
O=S(=O)(NCCOc1ccccc1Cl)c1ccc2oc3ccccc3c2c1	-6.8	-6.8*	i	i	i
SMILES	KCNQ2 pot	KCNQ2 inh	KCNQ2 inh conf	KCNQ1 spec	CHO parental ctr	others
Cc1ccc(CNC(=O)CSc2nc(=O)n3ccccc3n2)cc1	1.5	i	.	.	.
CC1(C)CN=C(N(C(=O)Nc2ccccc2)c2ccccc2F)S1	.	i	.	.	.
COc1ccc2c(C(=O)c3ccc(Cl)cc3)n(CCCC(N)=O)[n+]([O-])c2c1	0.22	i	.	.	.
CCS(=O)(=O)c1ccc2oc(SCC(=O)NC3CCCC(C)C3C)nc2c1 (stereo not given)	1.9	i	.	.	.
CC(=O)N/C(=C\c1ccccc1)C(=O)OCC(=O)N(C)C1CCCCC1	.	i	.	.	.
CCOc1ccc(NS(=O)(=O)c2ccc(C(=O)NCC(c3ccc(OC)cc3)N3CCCC3)cc2)cc1 (stereo not given)	.	i	.	.	.
Cc1ccc(NCCC(=O)c2cccs2)cc1C	-6.7	-6.7*	i	i	i
CC1Oc2ccccc2N(CC(=O)N(Cc2ccccc2)Cc2ccccn2)C1=O (stereo not given)	-7.2	-7.2*	-16%*	i	i	KCNQ2 inh confirm=+
COc1cccc(NC(=O)CN(C)C(=O)c2cccc(S(=O)(=O)N3CCN(c4ccccc4)CC3)c2)c1	0.05	i	.	.	.
COc1ccccc1CNC(=O)COC(=O)c1ccc(C)c(S(=O)(=O)N2CCCCC2)c1	-8.4	-8.4*	-36%*	-39%*	-26%*	KCNQ2 inh confirm=+
Cc1ccc(C(O)(c2ccccc2)c2ccccc2C(C)N(C)C)c(C)c1 (stereo not given)	-8.9	-8.9*	-31%*	i	i	KCNQ2 inh confirm=+
CSc1cccc(NC(=O)CN(C)S(=O)(=O)c2cnc[nH]2)c1	0.01	i	.	.	.
O=P(c1ccccc1)(c1ccccc1)N(c1ccccc1)c1ccccc1	-6.8	-6.8*	-20%*	i	i	KCNQ2 inh confirm=+
Cc1ccccc1Sc1c(C#N)c(-c2ccccc2)nn1C	-10	-10*	-36%*	-36%*	-32%*	KCNQ2 inh confirm=i
Cc1ccc(C)c(N(CC(=O)NCCc2ccccc2)C(=O)CCC(=O)Nc2ccccn2)c1	0.18	i	.	.	.
Cc1ccc2nc(-c3ccccc3)cc(C(=O)N(C)CC(=O)Nc3ccccc3Br)c2c1	-8.1	-8.1*	i	i	i
COc1ccc(NC(=O)CN(C)C(=O)c2cc(-c3ccccc3)nc3ccccc23)cc1	.	i	.	.	.
COc1ccc(/C=C/CN2CCCC(CO)(Cc3cccc(Cl)c3)C2)cc1 (stereo not given)	-6.8	-6.8*	-23%*	i	i	KCNQ2 inh confirm=i
COc1ccccc1C(=O)N/C(=C\c1ccc(Br)cc1)C(=O)NCCO	.	i	.	.	.
Cc1ccccc1C(=O)N1CCN(C(c2ccccc2)c2ccccc2)CC1	.	i	.	.	.
COC(=O)CNC(=O)C1CCN(S(=O)(=O)c2cnc[nH]2)CC1	.	i	.	.	.
O=C(NC1(O)C(=O)c2ccccc2C1=O)c1ccc(C(F)(F)F)cc1	.	i	.	.	.
CCOc1ccccc1N1CC(C(=O)N(CC)CC(=O)Nc2ccc3c(c2)OCCO3)CC1=O (stereo not given)	.	i	.	.	.
O=C(NCC1CCCO1)C(Cc1ccccc1)N1C(=O)C2C3C=CC(C4CC34)C2C1=O (stereo not given)	1.4	i	.	.	.
COc1ccc(NC(=O)[C@H](C)NC(=O)[C@@H]2Cc3ccccc3CN2C(=O)OC(C)(C)C)cc1	.	i	.	.	.
SMILES	KCNQ2 pot	KCNQ2 inh	KCNQ2 inh conf	KCNQ1 spec	CHO parental ctr	others
O=C1C2C3C=CC(C4CC34)C2C(=O)N1Cc1ccco1 (stereo not given)	.	i	.	.	.
Cc1ccc(-c2cc(-c3ccccc3)nc(Cl)n2)cc1	-8.3	-8.3*	i	i	i
COc1ccc(-c2csc(NC(=S)NC(=O)c3cc4ccccc4o3)n2)cc1Br	2.8	i	.	.	.
CCOc1ccccc1Oc1c(C)oc2cc(OC(=O)c3ccco3)ccc2c1=O	.	i	.	.	.
CCOc1ccc(C(=O)OCC(=O)N2CCCC2)cc1	0.05	i	.	.	.
CCn1cc(C(=O)NCCN(C)CCc2ccccc2)c(=O)c2cc(S(=O)(=O)N(C)C)ccc21	0.95	i	.	.	.
O=C(N/N=C/c1ccccn1)c1cc(-c2ccc(Br)cc2)nc2ccccc12	4.8	i	.	.	.
